Data on 40 compounds can be found in PubChem BioAssay AID1345085 (National Center for Advancing Translational Sciences (NCATS), 2018).

Inconclusive results are not listed. Active and inactive are the calls of the source. Calls follow the shape of the dose curve; as a rule, active = well fitted cell-killing curve with a large enough effect; inconclusive = small, poorly fitted or top-dose-only effect, or effect the other way; inactive = no such curve, though single readings can be large or run the other way.
Potency is read from the fitted curve at half-maximal effect.

In the assay the test system is PA-1. Kind of assay: Confirmatory qHTS for gynecologic anti-cancer compounds from libraries of approved drugs and bioactive compounds. Also: nearly all actives have a fitted effect of over 55% in size. Particulars: gynecologic cancer cell panel viability, ATPlite luminescence, 48 h; series mostly up to 57.6 µM. In short, it runs like this: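 IC50 values derive from an ATPlite ATP-content luminescence assay following 48 h treatment at 37 C. Each compound ran as an 11-concentration, threefold series (57.5 uM to 0.977 nM); HEK 293T served as control line for selectivity index.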
(In general: qHTS replaces the single test concentration by a dilution series.)
With `O=c1[nH]c(=O)n([C@H]2C[C@H](O)[C@@H](CO)O2)cc1Br`, the Potency result was “inactive”.
Turning to `COc1cc2c(cc1-c1c(C)noc1C)ncc1[nH]c(=O)n(C(C)c3ccccn3)c12` (stereo not given), the Potency is 2.17 µM (active).
Regarding `CNC(=O)c1ccccc1Sc1ccc2c(/C=C/c3ccccn3)n[nH]c2c1`, the Potency was 4.32 µM (active).
Consider `COc1cc2c(NC3CCN(C(C)C)CC3)nc(C3CCCCC3)nc2cc1OCCCN1CCCC1`, for which the Potency was 17.2 µM (active).
In the case of `O=C(/C=C/c1cccc(S(=O)(=O)Nc2ccccc2)c1)NO`, the Potency was 0.595 µM (active).
Next, `CC(C)C[C@H](NC(=O)[C@H](Cc1ccccc1)NC(=O)c1cnccn1)B(O)O`: 0.0385 µM (active).
As to `O=C(CCCCCCNC(=O)c1cnc(N(c2ccccc2)c2ccccc2)nc1)NO`, the Potency was 3.06 µM (active).
With `COc1c(C)c2c(c(O)c1C/C=C(\C)CCC(=O)O)C(=O)OC2`, the Potency was 2.17 µM (active).
For `Cc1cc(SCc2sc(-c3ccc(C(F)(F)F)cc3)nc2C)ccc1OCC(=O)O`, the Potency result was “inactive”.
Take `COc1cc2nccc(Oc3ccc(NC(=O)C4(C(=O)Nc5ccc(F)cc5)CC4)cc3)c2cc1OC`: the Potency is 10.9 µM (active).
For the compound `CNc1nccc(-c2cccnc2Oc2cc(C(=O)Nc3cccc(C(F)(F)F)c3)ccc2C)n1`, the Potency was 17.2 µM (active).
For `CNCc1ccc(-c2[nH]c3cc(F)cc4c3c2CCNC4=O)cc1` the value was 19.3 µM (active); for `CCCCN(CCCC)C(=O)CN1C[C@H](c2ccc3c(c2)OCO3)[C@@H](C(=O)O)[C@@H]1c1ccc(OC)cc1`, “inactive”.
For `CCn1c(-c2nonc2N)nc2c(C#CC(C)(C)O)ncc(OCC3CCCNC3)c21` (stereo not given) the value was 7.69 µM (active); for `O=c1[nH]c(=O)n([C@H]2C[C@H](O)[C@@H](CO)O2)cc1F`, 0.109 µM (active); for `CN(c1nccc(=O)[nH]1)C1CCN(c2nc3ccccc3n2Cc2ccc(F)cc2)CC1`, “inactive”.
Consider `COc1cccc2c1C(=O)c1c(O)c3c(c(O)c1C2=O)C[C@@](O)(C(=O)CO)C[C@@H]3O[C@H]1C[C@H](N)[C@H](O[C@@H]2CCCCO2)[C@H](C)O1`, for which the Potency was 0.685 µM (active).
Next, `O=C1NC(=O)C(c2cnc3ccccn23)=C1c1cn2c3c(cccc13)CN(C(=O)N1CCOCC1)CC2`: 10.9 µM (active); `CC(Oc1ccc2[nH]nc(/C=C/c3cnn(CCO)c3)c2c1)c1c(Cl)cncc1Cl` (stereo not given): 1.93 µM (active).
Take `CC(Oc1cc(-n2cnc3ccc(CN4CCN(C)CC4)cc32)sc1C(N)=O)c1ccccc1C(F)(F)F` (stereo not given): the Potency was 2.43 µM (active).
Take `Cc1cnc(Nc2ccc(F)cc2Cl)nc1-c1c[nH]c(C(=O)NC(CO)c2cccc(Cl)c2)c1` (stereo not given): the Potency was 24.3 µM (active).
For `CC(=O)OC12COC1CC(O)C1(C)C(=O)C(O)C3=C(C)C(OC(=O)C(O)C(NC(=O)OC(C)(C)C)c4ccccc4)CC(O)(C(OC(=O)c4ccccc4)C21)C3(C)C` (stereo not given) the value was 0.0077 µM (active).
Consider `CCc1c2c(nc3ccc(O)cc13)-c1cc3c(c(=O)n1C2)COC(=O)[C@]3(O)CC`, for which the Potency is 0.0769 µM (active).
For `Cn1cnc([N+](=O)[O-])c1Sc1ncnc2nc[nH]c12` the value was 5.44 µM (active); for `CNC(=O)c1nn(C)c2c1C(C)(C)Cc1cnc(Nc3ccc(N4CCN(C)CC4)cc3)nc1-2`, 0.769 µM (active); for `Nc1nccc(Oc2ccc(NC(=O)c3c[nH]cc(-c4ccc(F)cc4)c3=O)cc2F)c1Cl`, 3.06 µM (active).
As for `O=C(NOCC1CC1)c1ccc(F)c(F)c1Nc1ccc(I)cc1Cl`, the Potency is 8.63 µM (active).
For the compound `Cc1cc(Nc2cc(N3CCN(C)CC3)nc(/C=C/c3ccccc3)n2)n[nH]1`, the Potency was 3.85 µM (active).
Take `O=c1cc(CN2CCOCC2)occ1OCCCCCSc1ccnc2cc(C(F)(F)F)ccc12`: the Potency was 8.63 µM (active).
Next, `CNC1CCC(N(Cc2cccc(-c3ccncc3)c2)C(=O)c2sc3ccccc3c2Cl)CC1` (stereo not given): 24.3 µM (active).
For `COc1cc(N2CCC(N(C)C)CC2)ccc1Nc1ncc(Cl)c(Nc2ccccc2P(C)(C)=O)n1` the value was 6.11 µM (active).
Next, `Cc1cc(C(C)Nc2ccccc2C(=O)O)c2nc(N3CCOCC3)cc(=O)n2c1` (stereo not given): 21.7 µM (active); `COc1cc2nccc(Oc3ccc(NC(=O)Nc4cc(C)on4)c(Cl)c3)c2cc1OC`: 5.44 µM (active).
Turning to `C#C[C@]1(O)CC[C@H]2[C@@H]3CCC4=CC(=O)CC[C@@H]4[C@H]3CC[C@@]21CC`, the Potency result was “inactive”.
On to `COC(C(=O)N1Cc2[nH]nc(NC(=O)c3ccc(N4CCN(C)CC4)cc3)c2C1)c1ccccc1` (stereo not given), for which the Potency was 7.69 µM (active).
In the case of `CCN(CC)CCOc1ccc(/C(=C(\Cl)c2ccccc2)c2ccccc2)cc1`, the Potency is 28.2 µM (active).
With `CN1CCN(Cc2ccc(NC(=O)Nc3ccc(Oc4cc(NC(=O)C5CC5)ncn4)cc3)cc2C(F)(F)F)CC1`, the Potency is 0.193 µM (active).
Take `CCc1c2c(nc3ccc(OC(=O)N4CCC(N5CCCCC5)CC4)cc13)-c1cc3c(c(=O)n1C2)COC(=O)[C@]3(O)CC`: the Potency is 7.69 µM (active).
As for `Cc1cc(C2CCCCC2)n(O)c(=O)c1`, the Potency was 3.53 µM (active).
For the compound `O=C1c2c(O)ccc(O)c2C(=O)c2c(NCCNCCO)ccc(NCCNCCO)c21`, the Potency is 0.432 µM (active).
